# Measurements: the supplement of paper PMC10849652
# The full data set covers some 8,800 targets. This sample favours those with a hit. About 0.5% of all pairs of compound and target were hits. Unmarked numbers belong to inactive results.
# Legend:
# Test in all cases: log2 fold change, soluble protein after heating vs DMSO (PISA); higher = thermal stabilisation; K562 lysate, 10 uM; active = over 0.2 and 3.5 SD of the protein, either way, in both replicates (recomputed)
# vemurafenib = compound: CCCS(=O)(=O)Nc1ccc(F)c(C(=O)c2c[nH]c3ncc(-c4ccc(Cl)cc4)cc23)c1F [vemurafenib]
# Summary of the method: (§1)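 A 30 min treatment with 10 μM compound was applied to crude K562 extract at 1 mg/mL protein in PBS pH 7.4 with 1 mM MgCl2. Heating for 3 min spanned 48°C-58°C, after which aliquots were pooled, adjusted to 0.5% NP-40 at 4°C and spun at 21,000xg for 90 min. TMTpro 16plex LC-MS/MS of the supernatant, with channel sums equalised, gave values recorded as log-two fold change in thermal stability against solvent controls, from duplicates.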
# [1] = compound: CCCS(=O)(=O)Nc1ccc(F)c(C(=O)c2c[nH]c3ncc(Cl)cc23)c1F
# Summary of the method: as §1
# barasertib = compound: CCN(CCCOc1ccc2c(Nc3cc(CC(=O)Nc4cccc(F)c4)[nH]n3)ncnc2c1)CCOP(=O)(O)O [barasertib]
# Summary of the method: as §1
# [2] = compound: CC[C@@H]1C(=O)N(C)c2cnc(Nc3ccc(C(=O)NC4CCN(C)CC4)cc3OC)nc2N1C1CCCC1
# Summary of the method: as §1
# volasertib = compound: CC[C@@H]1C(=O)N(C)c2cnc(Nc3ccc(C(=O)N[C@H]4CC[C@H](N5CCN(CC6CC6)CC5)CC4)cc3OC)nc2N1C(C)C [volasertib]
# Summary of the method: as §1
# [3] = compound: CCn1c(C(=O)N(C2CC2)C2CC2)cc2c3c(ncn3C)c(Nc3cc(C)n(C)n3)nc21
# Summary of the method: as §1
# [4] = compound: CCn1cc(-c2ccnc3[nH]c(-c4cccc(CN(C)C)c4)cc23)c(-c2ccc(NC(=O)N(C)C)cc2)n1
# Summary of the method: as §1
# [5] = compound: CN1CCC(CNc2ccc3ncc(-c4cccc(OC(F)(F)F)c4)n3n2)CC1
# Summary of the method: as §1
# saracatinib = compound: CN1CCN(CCOc2cc(OC3CCOCC3)c3c(Nc4c(Cl)ccc5c4OCO5)ncnc3c2)CC1 [saracatinib]
# Summary of the method: as §1
# sotrastaurin = compound: CN1CCN(c2nc(C3=C(c4c[nH]c5ccccc45)C(=O)NC3=O)c3ccccc3n2)CC1 [sotrastaurin]
# Summary of the method: as §1
# Sequence of UniProt Q96EK7 (Q96EK7 whole entry, looked up): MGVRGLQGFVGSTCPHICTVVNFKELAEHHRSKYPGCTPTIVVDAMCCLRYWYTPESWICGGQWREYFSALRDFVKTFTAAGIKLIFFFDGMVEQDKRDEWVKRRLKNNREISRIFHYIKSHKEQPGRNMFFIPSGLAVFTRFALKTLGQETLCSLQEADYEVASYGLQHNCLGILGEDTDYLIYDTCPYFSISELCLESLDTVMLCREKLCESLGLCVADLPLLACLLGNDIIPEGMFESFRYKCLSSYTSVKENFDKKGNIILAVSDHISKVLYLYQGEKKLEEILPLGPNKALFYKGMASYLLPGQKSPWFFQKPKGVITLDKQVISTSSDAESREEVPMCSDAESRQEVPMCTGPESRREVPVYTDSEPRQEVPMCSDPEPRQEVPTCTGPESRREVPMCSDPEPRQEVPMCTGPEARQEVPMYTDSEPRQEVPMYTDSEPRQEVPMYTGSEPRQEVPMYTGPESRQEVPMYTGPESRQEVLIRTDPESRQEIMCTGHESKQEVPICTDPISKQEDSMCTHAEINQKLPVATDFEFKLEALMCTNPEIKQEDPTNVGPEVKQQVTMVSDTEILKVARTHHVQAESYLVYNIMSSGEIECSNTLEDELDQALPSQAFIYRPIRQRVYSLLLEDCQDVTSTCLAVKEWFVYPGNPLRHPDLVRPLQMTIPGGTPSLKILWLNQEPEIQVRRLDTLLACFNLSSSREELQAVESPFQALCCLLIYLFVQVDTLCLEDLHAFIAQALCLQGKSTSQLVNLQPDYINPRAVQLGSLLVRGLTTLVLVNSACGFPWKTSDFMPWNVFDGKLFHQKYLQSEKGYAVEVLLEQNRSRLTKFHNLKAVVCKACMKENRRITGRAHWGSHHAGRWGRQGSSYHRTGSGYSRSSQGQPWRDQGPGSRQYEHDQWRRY
# Sequence of UniProt Q96L91 (Q96L91 whole entry, looked up): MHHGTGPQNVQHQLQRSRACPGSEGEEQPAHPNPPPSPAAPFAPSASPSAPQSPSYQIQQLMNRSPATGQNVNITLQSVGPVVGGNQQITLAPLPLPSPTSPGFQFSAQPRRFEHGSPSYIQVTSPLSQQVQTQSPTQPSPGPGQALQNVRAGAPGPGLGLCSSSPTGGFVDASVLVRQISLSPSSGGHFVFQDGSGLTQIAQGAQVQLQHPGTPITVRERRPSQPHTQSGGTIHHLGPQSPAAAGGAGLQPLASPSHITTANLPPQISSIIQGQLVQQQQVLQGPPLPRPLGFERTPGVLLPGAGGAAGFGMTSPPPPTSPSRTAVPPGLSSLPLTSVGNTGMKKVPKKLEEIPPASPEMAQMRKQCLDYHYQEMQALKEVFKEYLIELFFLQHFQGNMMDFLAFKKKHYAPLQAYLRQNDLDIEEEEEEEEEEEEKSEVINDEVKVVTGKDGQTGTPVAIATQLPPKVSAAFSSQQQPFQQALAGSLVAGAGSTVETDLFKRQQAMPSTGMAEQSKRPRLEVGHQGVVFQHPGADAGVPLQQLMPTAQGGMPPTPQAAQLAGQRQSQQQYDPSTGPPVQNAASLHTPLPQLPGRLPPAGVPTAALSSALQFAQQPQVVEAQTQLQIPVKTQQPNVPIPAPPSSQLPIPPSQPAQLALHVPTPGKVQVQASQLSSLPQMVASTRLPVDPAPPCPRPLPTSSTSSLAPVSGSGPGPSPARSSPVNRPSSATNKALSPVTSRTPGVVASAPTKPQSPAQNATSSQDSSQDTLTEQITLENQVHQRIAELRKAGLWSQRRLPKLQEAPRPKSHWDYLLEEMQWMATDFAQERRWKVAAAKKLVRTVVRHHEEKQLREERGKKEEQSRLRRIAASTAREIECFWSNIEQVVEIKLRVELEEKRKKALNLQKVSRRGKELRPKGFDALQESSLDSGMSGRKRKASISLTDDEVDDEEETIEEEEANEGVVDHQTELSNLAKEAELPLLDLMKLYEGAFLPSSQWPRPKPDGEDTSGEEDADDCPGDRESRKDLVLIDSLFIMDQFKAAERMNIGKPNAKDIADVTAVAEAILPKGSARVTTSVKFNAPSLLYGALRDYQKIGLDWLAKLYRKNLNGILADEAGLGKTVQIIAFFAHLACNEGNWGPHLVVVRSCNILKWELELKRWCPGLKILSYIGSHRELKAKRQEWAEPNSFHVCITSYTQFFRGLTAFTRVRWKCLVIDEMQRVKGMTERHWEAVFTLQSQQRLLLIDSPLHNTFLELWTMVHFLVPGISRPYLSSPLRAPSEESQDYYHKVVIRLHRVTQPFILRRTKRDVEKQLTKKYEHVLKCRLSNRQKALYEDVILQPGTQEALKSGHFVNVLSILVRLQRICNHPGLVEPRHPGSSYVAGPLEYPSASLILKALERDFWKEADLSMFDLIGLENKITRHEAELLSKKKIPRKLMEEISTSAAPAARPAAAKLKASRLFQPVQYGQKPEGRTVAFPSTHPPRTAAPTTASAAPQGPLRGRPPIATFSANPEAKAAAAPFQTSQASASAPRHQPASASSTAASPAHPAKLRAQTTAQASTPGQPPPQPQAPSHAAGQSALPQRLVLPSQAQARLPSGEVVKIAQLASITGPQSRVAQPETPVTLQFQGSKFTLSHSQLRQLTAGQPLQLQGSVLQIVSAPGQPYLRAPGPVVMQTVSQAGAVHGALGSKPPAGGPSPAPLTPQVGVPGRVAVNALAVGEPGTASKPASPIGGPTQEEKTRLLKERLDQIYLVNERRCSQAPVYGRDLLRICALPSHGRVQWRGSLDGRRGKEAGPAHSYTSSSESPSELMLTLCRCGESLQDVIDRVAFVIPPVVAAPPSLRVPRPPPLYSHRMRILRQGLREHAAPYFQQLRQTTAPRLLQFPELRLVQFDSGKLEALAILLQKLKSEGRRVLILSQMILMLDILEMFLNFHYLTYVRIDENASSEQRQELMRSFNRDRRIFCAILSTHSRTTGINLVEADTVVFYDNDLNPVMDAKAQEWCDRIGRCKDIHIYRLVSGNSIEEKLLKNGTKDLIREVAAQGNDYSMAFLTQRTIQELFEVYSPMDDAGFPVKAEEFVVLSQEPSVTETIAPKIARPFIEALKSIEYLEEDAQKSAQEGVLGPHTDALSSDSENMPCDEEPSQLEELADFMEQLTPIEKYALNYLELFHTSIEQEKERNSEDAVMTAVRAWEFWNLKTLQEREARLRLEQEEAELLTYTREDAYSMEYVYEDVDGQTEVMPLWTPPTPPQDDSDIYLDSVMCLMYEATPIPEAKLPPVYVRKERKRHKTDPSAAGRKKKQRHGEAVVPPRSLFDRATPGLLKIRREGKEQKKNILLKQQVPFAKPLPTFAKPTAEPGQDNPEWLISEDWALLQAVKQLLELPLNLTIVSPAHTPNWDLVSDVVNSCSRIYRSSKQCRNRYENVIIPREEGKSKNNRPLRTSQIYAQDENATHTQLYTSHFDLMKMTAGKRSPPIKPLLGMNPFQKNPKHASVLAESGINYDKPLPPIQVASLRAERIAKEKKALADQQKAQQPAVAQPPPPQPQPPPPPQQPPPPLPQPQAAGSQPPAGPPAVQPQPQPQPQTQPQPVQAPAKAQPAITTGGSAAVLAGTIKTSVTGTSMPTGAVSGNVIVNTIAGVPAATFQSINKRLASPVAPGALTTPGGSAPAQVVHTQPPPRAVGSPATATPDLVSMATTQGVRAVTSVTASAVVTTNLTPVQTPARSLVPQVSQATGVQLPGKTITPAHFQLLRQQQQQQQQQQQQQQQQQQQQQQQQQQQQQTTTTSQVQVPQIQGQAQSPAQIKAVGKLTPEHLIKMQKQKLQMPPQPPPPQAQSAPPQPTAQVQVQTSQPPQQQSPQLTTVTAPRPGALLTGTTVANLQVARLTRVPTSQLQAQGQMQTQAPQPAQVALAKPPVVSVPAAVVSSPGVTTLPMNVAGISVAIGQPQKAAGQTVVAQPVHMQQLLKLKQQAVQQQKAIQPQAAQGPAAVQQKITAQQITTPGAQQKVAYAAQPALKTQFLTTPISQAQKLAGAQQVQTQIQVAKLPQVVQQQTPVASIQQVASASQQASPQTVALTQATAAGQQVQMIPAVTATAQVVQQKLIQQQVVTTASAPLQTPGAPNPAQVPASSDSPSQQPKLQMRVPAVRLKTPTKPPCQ
# Sequence of UniProt P51570 (P51570 whole entry, looked up): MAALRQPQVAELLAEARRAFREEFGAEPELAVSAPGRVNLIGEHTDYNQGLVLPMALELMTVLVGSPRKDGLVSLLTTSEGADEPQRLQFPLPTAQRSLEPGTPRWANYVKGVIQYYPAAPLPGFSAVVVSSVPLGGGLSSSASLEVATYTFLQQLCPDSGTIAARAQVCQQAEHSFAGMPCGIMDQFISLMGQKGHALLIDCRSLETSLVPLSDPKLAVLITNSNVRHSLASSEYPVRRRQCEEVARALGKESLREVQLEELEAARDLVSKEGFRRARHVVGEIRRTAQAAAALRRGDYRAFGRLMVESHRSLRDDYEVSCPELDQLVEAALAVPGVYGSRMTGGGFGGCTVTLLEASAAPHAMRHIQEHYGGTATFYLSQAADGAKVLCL
# Sequence of UniProt Q9H4H8 (Q9H4H8 whole entry, looked up): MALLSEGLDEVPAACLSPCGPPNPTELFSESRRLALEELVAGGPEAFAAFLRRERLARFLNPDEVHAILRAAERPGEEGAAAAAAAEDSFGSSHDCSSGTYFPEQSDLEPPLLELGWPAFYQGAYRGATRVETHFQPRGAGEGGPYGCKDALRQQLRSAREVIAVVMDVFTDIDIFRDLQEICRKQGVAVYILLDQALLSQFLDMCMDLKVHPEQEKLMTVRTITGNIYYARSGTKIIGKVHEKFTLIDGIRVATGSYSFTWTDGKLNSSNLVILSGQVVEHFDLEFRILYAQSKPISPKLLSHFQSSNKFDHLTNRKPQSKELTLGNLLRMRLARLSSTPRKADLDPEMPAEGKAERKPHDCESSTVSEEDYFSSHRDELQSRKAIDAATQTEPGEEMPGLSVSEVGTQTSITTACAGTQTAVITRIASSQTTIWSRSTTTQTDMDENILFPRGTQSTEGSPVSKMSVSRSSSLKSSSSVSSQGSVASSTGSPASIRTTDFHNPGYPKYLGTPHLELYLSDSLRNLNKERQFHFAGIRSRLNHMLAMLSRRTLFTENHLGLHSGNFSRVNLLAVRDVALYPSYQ
Target,log2 fold change (vemurafenib),log2 fold change [1],log2 fold change (barasertib),log2 fold change [2],log2 fold change (volasertib),log2 fold change [3],log2 fold change [4],log2 fold change [5],log2 fold change (saracatinib),log2 fold change (sotrastaurin)
DUS3L (UniProt Q96G46),-0.055,0.004,-0.038,-0.025,0.005,-0.043,0.246 (active),-0.048,0.021,0.033
FNTB (UniProt P49356),0.055,-0.009,-0.036,0.285 (active),0.005,0.037,-0.036,0.016,0.016,0.042
FPGT (UniProt O14772),-0.008,0.011,0.048,-0.064,-0.018,0.008,0.415 (active),-0.054,0.017,-0.001
FAM120B (UniProt Q96EK7),0.001,0.045,-0.009,0.01,-0.029,0.033,-0.011,-0.085,0.005,0.008
FDFT1 (UniProt P37268),-0.012,0.111,0.023,0.005,-0.069,0.01,-0.047,-0.022,-0.019,0.437 (active)
FHOD1 (UniProt Q9Y613),-0.018,0.018,0.042,-0.05,-0.034,0.048,0.013,-0.017,0.015,0.036
ECI2 (UniProt O75521),0.071,0.013,0.007,0.059,-0.013,0.004,-0.021,-0.017,-0.003,-0.045
ERCC4 (UniProt Q92889),0.071,0.01,0.163,0.144,-0.006,0.004,-0.078,0.114,0.016,0.047
DSN1 (UniProt Q9H410),0,0.043,0.007,0.034,0.001,0.001,-0.017,0.01,0.034,0.003
EAPP (UniProt Q56P03),0.246,0.038,-0.048,0.06,0.02,0.009,-0.085,-0.092,0.034,-0.008
ESRRA (UniProt P11474),0.058,0.005,0.041,0.03,-0.075,-0.039,0.569 (active),-0.283,-0.055,0.053
FECH isoform 2 (UniProt P22830),0.363,-0.891 (active),-0.082,0.477,0.078,-0.03,0.128,0.699,-0.287,0.014
GALK1 isoform 2 (UniProt P51570),0.024,0.01,0.031,0.003,-0.054,-0.009,0.085,-0.055,-0.011,0.031
EP400 isoform 5 (UniProt Q96L91),-0.021,-0.007,-0.015,0.044,-0.042,-0.023,-0.007,0.011,0.01,-0.012
DTWD1 (UniProt Q8N5C7),0.028,0.018,-0.005,0.024,-0.036,0.016,-0.026,-0.032,-0.033,0.019
EIF2AK2 (UniProt P19525),0.025,0.012,-0.038,-0.09,-0.03,-0.008,-0.081,0.067,-0.011,0.007
EBP (UniProt Q15125),0.056,0.024,0.069,0.071,0.038,-0.024,-0.354,0.044,0.135,-0.103
DVL2 (UniProt O14641),0.067,-0.172,0.119,-0.033,0,0.007,0.011,-0.003,0.018,-0.055
GAPDH (UniProt P04406),-0.031,0.002,-0.016,-0.006,-0.002,-0.009,0.042,-0.032,0,-0.01
DST (UniProt Q03001),0.23,0.021,0.083,0.021,-0.045,-0.073,-0.174,0.076,0.052,-0.024
FTL (UniProt P02792),-0.063,0.047,-0.005,0.03,0.06,-0.327,-0.041,0.092,0.058,0.036
ERAL1 (UniProt O75616),-0.058,-0.016,-0.032,0.065,-0.046,0.059,-0.065,-0.359 (active),-0.035,0.02
EXOC3 (UniProt O60645),0.049,0.021,0.02,-0.081,-0.086,0.045,-0.057,-0.001,0.004,0.03
FKBP1A (UniProt P62942),-0.138,-0.028,0.092,0.107,0.163,-0.036,-0.854 (active),0.146,0.052,-0.017
FAM98A (UniProt Q8NCA5),0.063,0.032,-0.016,0.045,-0.029,-0.005,0.088,-0.08,-0.028,0.017
FAM83D (UniProt Q9H4H8),-0.015,0,0.074,0.045,-0.047,-0.01,-0.052,0.029,-0.008,0.032
EEFSEC (UniProt P57772),0.031,0.024,0.031,-0.067,-0.035,-0.012,-0.073,0.009,-0.015,-0.016
FIGNL1 (UniProt Q6PIW4),-0.012,0.042,0.03,-0.063,-0.047,0.027,-0.108,0.036,0.006,-0.015
FAM83A (UniProt Q86UY5),0.038,-0.002,0.035,-0.001,0.003,0.05,0.103,0.06,0.01,-0.049
ERBIN isoform 8 (UniProt Q96RT1),0.038,0.015,-0.004,0.068,-0.013,0.338 (active),-0.028,0.1,-0.001,0.032
